From the supplement of paper PMC9446081 come the findings set out here.

± gives the standard deviation of the averaged measurements.

MurC, sequence (C4ZRI6 whole entry, looked up): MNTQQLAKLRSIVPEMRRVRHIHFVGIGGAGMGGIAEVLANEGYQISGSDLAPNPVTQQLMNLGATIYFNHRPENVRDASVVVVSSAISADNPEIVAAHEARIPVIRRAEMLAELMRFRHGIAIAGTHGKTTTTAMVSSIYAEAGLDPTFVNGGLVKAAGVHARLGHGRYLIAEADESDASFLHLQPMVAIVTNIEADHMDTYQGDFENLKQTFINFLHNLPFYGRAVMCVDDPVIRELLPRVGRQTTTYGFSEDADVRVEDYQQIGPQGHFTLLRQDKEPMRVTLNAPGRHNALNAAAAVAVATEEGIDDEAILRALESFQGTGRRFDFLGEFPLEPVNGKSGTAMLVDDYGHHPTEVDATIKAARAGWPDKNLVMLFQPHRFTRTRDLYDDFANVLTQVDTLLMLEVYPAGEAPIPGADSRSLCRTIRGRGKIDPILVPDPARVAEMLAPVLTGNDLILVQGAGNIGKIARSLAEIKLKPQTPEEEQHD

The assay deals with MurC (UniProt C4ZRI6). Description: relative enzymatic activity vs untreated control (fraction); higher = less inhibition. Conditions: 100 µM; incubation time: 2 h at 37 C. The procedure:
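In vitro enzymatic inhibition assays (ProFoldin kits) for 12 purified essential E. coli enzymes or complexes, each treated with 218 active antibacterial compounds at 100 µM for 2 h at 37°C. Read-outs were fluorescence or absorbance (phosphate detection, dye binding), converted to activity via standard curves and expressed relative to untreated DMSO controls.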
`CC(C)(C)CC(C)(C)c1ccc(OCCOCC[N+](C)(C)Cc2ccccc2)cc1.[Cl-]` had a relative enzymatic activity of 0.398 ± 0.28. Then `CC1COc2c(C3(N)CC3)c(F)cc3c(=O)c(C(=O)O)cn1c23.CS(=O)(=O)O` (stereo not given), with 0.958 ± 0.027; and `Nc1nc(/C(=N/O)C(=O)N[C@@H]2C(=O)N3C(C(=O)O)=C(/C=C4\CCN([C@@H]5CCNC5)C4=O)CS[C@H]23)ns1`, with 0.717 ± 0.24; and `COC1(NC(=O)C(C(=O)[O-])c2ccc(O)cc2)C(=O)N2C(C(=O)[O-])=C(CSc3nnnn3C)COC21.[Na+].[Na+]` (stereo not given), with 1.03 ± 0.046.

Consider `CC1COc2c(N3CCN(C)CC3)c(F)cc3c(=O)c(C(=O)O)cn1c23` (stereo not given), for which the relative enzymatic activity turned out to be 0.983 ± 0.042. Turning to `CO/N=C(\C(=O)N[C@@H]1C(=O)N2C(C(=O)O)=C(C)CS[C@H]12)c1csc(N)n1`, the relative enzymatic activity was 0.884 ± 0.037. Then `CCCCCCCCCCCCCCCC[N+](C)(C)C`, with 0.568 ± 0.56; and `O=c1[nH]c(=O)n([C@H]2C[C@H](O)[C@@H](CO)O2)cc1F`, with 0.993 ± 0.019. Compound `Cl.Cl.N=C(NCCCCCCNC(=N)NC(=N)Nc1ccc(Cl)cc1)NC(=N)Nc1ccc(Cl)cc1` came in with a relative enzymatic activity of 0.901 ± 0.04. To `O=C(O)P(=O)(O)O` belongs 0.972 ± 0.058; to `CN(C)[C@@H]1C(=O)[C@@H](C(N)=O)C(=O)[C@@]2(O)C(=O)[C@H]3C(=O)c4c(O)ccc(Cl)c4[C@@H](O)[C@H]3C[C@@H]12`, 1.009 ± 0.01; to `C=CC1=C(C(=O)O)N2C(=O)[C@@H](NC(=O)/C(=N/O)c3csc(N)n3)[C@H]2SC1`, 0.917 ± 0.017.

As to `Cc1cc(C2CCCCC2)n(O)c(=O)c1.NCCO`, the relative enzymatic activity came out at 1.18 ± 0.057. In turn, `CC1CN(c2c(F)c(N)c3c(=O)c(C(=O)O)cn(C4CC4)c3c2F)CC(C)N1` (stereo not given) displayed a relative enzymatic activity of 0.989 ± 0.12.

Compound `CON=C(C(=O)N[C@@H]1C(=O)N2C(C(=O)O)=C(CSc3nc(=O)c(O)nn3C)CS[C@H]12)c1csc(N)n1` had a relative enzymatic activity of 0.751 ± 0.23. With `CN(C)C1C(O)=C(C(N)=O)C(=O)C2(O)C(O)=C3C(=O)c4c(O)ccc(Cl)c4C(O)C3CC12.Cl` (stereo not given), the relative enzymatic activity amounted to 1.021 ± 0.0019. In turn, `Cn1sccc1=O` had a relative enzymatic activity of 0.969 ± 0.062. To `CN[C@@H]1[C@H](O[C@H]2[C@H](O[C@@H]3[C@@H](O)[C@H](O)[C@@H](NC(=N)N)[C@H](O)[C@H]3NC(=N)N)O[C@@H](C)[C@]2(O)CO)O[C@@H](CO)[C@H](O)[C@H]1O.CN[C@@H]1[C@H](O[C@H]2[C@H](O[C@@H]3[C@@H](O)[C@H](O)[C@@H](NC(=N)N)[C@H](O)[C@H]3NC(=N)N)O[C@@H](C)[C@]2(O)CO)O[C@@H](CO)[C@H](O)[C@H]1O` belongs 0.963 ± 0.063. Turning to `Cc1cc(C(C)(C)CC(C)(C)C)ccc1OCCOCC[N+](C)(C)Cc1ccccc1.[Cl-]`, the relative enzymatic activity worked out at 0.647 ± 0.59. `O=C([O-])C1=C(CSc2nnnn2CS(=O)(=O)[O-])CSC2C(NC(=O)C(O)c3ccccc3)C(=O)N12.[Na+].[Na+]` (stereo not given) registered a relative enzymatic activity of 1.25 ± 0.052. Then `Cn1cc(-c2[nH]c3cc(NC(=O)[C@H](N)C4CCCCC4)cc4c3c2C=NNC4=O)cn1`, with 0.943 ± 0.039; and `O=C(O)c1c(O)c2c([nH]c1=O)CCCC2`, with 0.602 ± 0.36.

In turn, `NCCCC[C@H](NC(=O)[C@@H](NC(=O)[C@H](Cc1c[nH]c2ccccc12)NC(=O)[C@H](CCCCN)NC(=O)[C@H](CCCCN)NC(=O)[C@H](Cc1c[nH]c2ccccc12)NC(=O)[C@H](Cc1c[nH]c2ccccc12)NC(=O)[C@H](CCCCN)NC(=O)[C@@H](N)CCCCN)C(c1ccccc1)c1ccccc1)C(N)=O` displayed a relative enzymatic activity of 0.995 ± 0.015. Regarding `Cc1oc(=O)oc1CN1CCN(c2cc3c(cc2F)c(=O)c(C(=O)O)c2n3C(C)S2)CC1` (stereo not given), the relative enzymatic activity is 0.821 ± 0.066.

`O=c1[nH]cc(F)c(=O)[nH]1` registered a relative enzymatic activity of 0.97 ± 0.074. `COc1cc(Cc2cnc(N)nc2N)cc(OC)c1OC` had a relative enzymatic activity of 1.03 ± 0.086. `CON=C(C(=O)N[C@@H]1C(=O)N2C(C(=O)OCOC(=O)C(C)(C)C)=C(C=Cc3scnc3C)CS[C@H]12)c1csc(N)n1` displayed a relative enzymatic activity of 0.769 ± 0.15. To `CC(C)(O/N=C(\C(=O)N[C@@H]1C(=O)N2C(C(=O)O)=C(C[N+]3(CCNC(=O)c4ccc(O)c(O)c4Cl)CCCC3)CS[C@H]12)c1csc(N)n1)C(=O)O` belongs 0.83 ± 0.29; to `CN(C)c1cc(CNCC(C)(C)C)c(O)c2c1C[C@H]1C[C@H]3[C@H](N(C)C)C(=O)[C@H](C(N)=O)C(=O)[C@@]3(O)C(=O)[C@@H]1C2=O`, 1.13 ± 0.062. With `CCCN1C[C@H](C)[C@@H](O)[C@](C)(O)[C@@H](CC)OC(=O)[C@H](C)[C@@H](O[C@H]2C[C@@](C)(OC)[C@@H](O)[C@H](C)O2)[C@H](C)[C@@H](O[C@@H]2O[C@H](C)C[C@H](N(C)C)[C@H]2O)[C@](C)(O)C[C@H]1C`, the relative enzymatic activity is 1.02 ± 0.024. With `N[C@@H](C(=O)N[C@@H]1C(=O)N2C(C(=O)O)=C(Cl)CC[C@H]12)c1ccccc1`, the relative enzymatic activity was found to be 0.967 ± 0.054.

Take `CON=C(C(=O)NC1C(=O)N2C(C(=O)O)=C(C[N+]3(C)CCCC3)CSC12)c1csc(N)n1.[Cl-]` (stereo not given): the relative enzymatic activity was 0.984 ± 0.032. Take `O=C([O-])CCC(=O)OCC(NC(=O)C(Cl)Cl)C(O)c1ccc([N+](=O)[O-])cc1.[Na+]` (stereo not given): the relative enzymatic activity is 1.01 ± 0.081. The compound `NC(=O)[C@@H]1CC[C@@H]2CN1C(=O)N2OS(=O)(=O)O` gave a relative enzymatic activity of 1.04 ± 0.022. `C[C@H]1c2cccc(O)c2C(=O)C2=C(O)[C@]3(O)C(=O)[C@@H](C(N)=O)C(=O)[C@@H](N(C)C)[C@@H]3[C@@H](O)[C@@H]21` yielded a relative enzymatic activity of 0.97 ± 0.064.

`NC(=O)NN=Cc1ccc([N+](=O)[O-])o1` showed a relative enzymatic activity of 1.05 ± 0.014. Consider `CON=C(C(=O)NC1C(=O)N2C(C(=O)[O-])=C(COC(N)=O)CSC12)c1ccco1.[Na+]` (stereo not given), for which the relative enzymatic activity stood at 1.33 ± 0.083. Turning to `CCC1OC(=O)C(C)C(=O)C(C)C(OC2OC(C)CC(N(C)C)C2O)C(C)(OC)CC(C)C(=O)C(C)C2N(CCCCn3cnc(-c4cccnc4)c3)C(=O)OC12C` (stereo not given), the relative enzymatic activity was 0.741 ± 0.33. To `COC1C=COC2(C)Oc3c(C)c(O)c4c(O)c(c5c(nc6cc(C)ccn65)c4c3C2=O)NC(=O)C(C)=CC=CC(C)C(O)C(C)C(O)C(C)C(OC(C)=O)C1C` (stereo not given) belongs 0.715 ± 0.08.

`CC1c2cccc(O)c2C(=O)C2=C(O)C3(O)C(=O)C(C(N)=O)=C(O)C(N(C)C)C3C(O)C21.Cl` (stereo not given) came in with a relative enzymatic activity of 1.02 ± 0.027.
